A number with no mark means an inactive call.
Experiments:
Details in all cases: 60 µM; 5 days; temperature: 20 °C
Meloidogyne hapla J2 = experiment: proportion of mobile M. hapla J2 relative to DMSO control (fraction of DMSO control); higher = more viable, less nematicidal, active = 0.7 or less
Outline: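 About 25 M. hapla J2 were placed in each well of a 96-well plate in distilled water, and compound was pinned in to a final 60 µM with 0.6% v/v DMSO. The sealed plates were shaken at 200 rpm at 20 °C for 5 days, after which 2 µL of 1 M NaOH went into each well. Mobility was then scored under the microscope and divided by the mean value from DMSO-only wells on the same plate. Each plate held eight such DMSO wells, and two biological replicates were averaged.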

[1] = tested on: Caenorhabditis elegans dauer (daf-2(e1370)); experiment: proportion of mobile C. elegans dauer larvae relative to DMSO control (fraction of DMSO control); higher = more viable, less nematicidal, active = 0.63 or less; extreme values may be limits of the assay
Outline: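 Synchronized C. elegans larvae were kept for 48 h at 25 °C on MYOB plates seeded with E. coli OP50 to induce dauer formation, and roughly 20 dauers were transferred into each well of a 96-well plate containing liquid NGM. Compound was pinned in to a final concentration of 60 µM with 0.6% v/v DMSO, and the sealed plates were shaken at 200 rpm for 5 days at 20 °C. The fraction of mobile worms was scored under a dissection microscope against DMSO-only wells and averaged across two biological replicates.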

Ditylenchus dipsaci = experiment: proportion of mobile D. dipsaci (mixed stage) relative to DMSO control (fraction of DMSO control); higher = more viable, less nematicidal, active = 0.86 or less; extreme values may be limits of the assay
Outline: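 Ditylenchus dipsaci nematodes were cultured on pea plants in Gamborg B-5 agar, then extracted into water through a filter funnel, and roughly 20 worms in distilled water were placed in each well of a 96-well plate. Compound was pinned in to a final concentration of 60 µM (0.6% v/v DMSO), and the sealed plates were shaken at 200 rpm for 5 days at 20 °C. Mobile worms were counted under the microscope after 2 µL of 1 M NaOH was added. Mobility is given relative to DMSO controls as the mean of two biological replicates.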

Structure (SMILES) | proportion of mobile M. hapla J2 (Meloidogyne hapla J2) | proportion of mobile C. elegans dauer larvae [1] | proportion of mobile D. dipsaci (Ditylenchus dipsaci)
Brc1ccccc1-c1nc(-c2ccccn2)no1 | 0.678 (active) | 0.738 | 1
COc1ccccc1OCc1nc(-c2ccc(Br)cc2)no1 | 1.04 | 1 | 1
c1ccc(COc2cccc(-c3nc(-c4cccnc4)no3)c2)cc1 | 0.854 | 1 | 1
Cc1cccc(-c2nc(-c3ccc4c(c3)OCO4)no2)c1 | 1.01 | 1 | 1
Clc1ccc(SCc2nc(-c3ccccc3)no2)cc1 | 0.783 | 0.59 (active) | 1
Clc1cc(Br)ccc1OCc1nc(-c2ccccn2)no1 | 1.01 | 1 | 1
Cc1ccc(-c2noc(-c3ccco3)n2)s1 | 1.11 | 0.812 | 1
Brc1ccc(CSc2nnc(-c3ccncc3)o2)cc1 | 1.01 | 1 | 1
Cc1c(C)n(C(=O)CSc2nnc(-c3ccccc3)o2)c2ccccc12 | 0.982 | 1 | 1
O=C(Nc1cccnc1)c1ccccc1-c1nc(-c2ccc(Cl)cc2)no1 | 0.934 | 1 | 1
COc1nc(-c2ccccc2)ccc1-c1noc(C(C)C)n1 | 0.776 | 1 | 1
CCc1nnc(NC(=O)CSc2nnc(-c3cccc(C)c3)o2)s1 | 0.815 | 1 | 1
O=C(c1ccccc1-c1nc(-c2ccccc2Cl)no1)N1CCCC1 | 0.947 | 1 | 1
CC(C)C(=O)Nc1ccccc1-c1nc(-c2ccncc2)no1 | 0.987 | 1 | 1
Cc1cc(C)cc(-c2nc(-c3ccc(Cl)cc3)no2)c1 | 0.938 | 1 | 1
Cc1ccc(-c2nnc(SCc3ccccc3Cl)o2)cc1 | 0.964 | 1 | 1
Cc1ccc(-c2nnc(SCC(=O)Nc3c(C)cc(C)cc3C)o2)cc1 | 0.979 | 1 | 1

Structure (SMILES) | proportion of mobile M. hapla J2 (Meloidogyne hapla J2) | proportion of mobile C. elegans dauer larvae [1] | proportion of mobile D. dipsaci (Ditylenchus dipsaci)
CCCOc1ccc(-c2ccc(-c3nc(-c4ccccn4)no3)cc2)cc1 | 0.969 | 1 | 1
CCOc1ccc(NC(=O)CSc2nnc(-c3ccccc3Cl)o2)cc1 | 0.974 | 1 | 1
O=C(CSc1nnc(-c2ccncc2)o1)Nc1cc(Cl)cc(Cl)c1 | 0.948 | 1 | 0.955
CCOc1ccccc1-c1nnc(SCC(=O)Nc2ccccc2)o1 | 0.907 | 1 | 1
N#Cc1ccccc1CSc1nnc(-c2ccccc2)o1 | 0.841 | 1 | 1
Cc1cc(C)c(OCc2nc(-c3ccncc3)no2)c(C)c1 | 0.938 | 1 | 1
COc1ccc(NC(=O)CSc2nnc(-c3ccccc3C)o2)cc1 | 0.838 | 1 | 1
CCN(Cc1ccccc1)C(=O)c1ccccc1-c1nc(-c2cccc(C)c2)no1 | 0.579 (active) | 1 | 1
Cc1ccc(-c2nc(-c3ccccc3)no2)cc1Cl | 0.996 | 1 | 1
Ic1cccc(-c2nc(-c3cccnc3)no2)c1 | 1.04 | 1 | 1
Cc1cc(OCc2nc(-c3cccnc3)no2)c(C)cc1Br | 0.771 | 1 | 1
Cc1ccc(OC(C)c2nc(-c3cccnc3)no2)cc1 (configuration not stated) | 1.03 | 1 | 1
O=C(CSc1nnc(-c2ccccc2)o1)NC1CCCCC1 | 1.01 | 1 | 1
Cc1ccc(CSc2nnc(-c3cccc(Br)c3)o2)c(C)c1 | 1.02 | 1 | 1
CC(=O)Nc1ccc(-c2nc(-c3ccccc3)no2)cc1 | 0.961 | 1 | 1
Cc1ccccc1-c1noc(-c2ccc(F)cc2)n1 | 0.909 | 1 | 1
CCCCCOC(=O)CSc1nnc(-c2ccc(Cl)cc2Cl)o1 | 0.737 | 1 | 1

— the supplement of paper PMC11219838
